Screening data from PubChem.
ELG1 genotox: genotoxicity induction in ELG1-luciferase HEK293T cells. 1.3% of 330,000 active. HEK293T ELG1-luciferase reporter, luminescence, 16 h. AID 504466. Potency, µM (titrated, usually from 46 µM), hits mostly activators; also: nearly all actives have a fitted effect of over 60% in size
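Genotoxic stress is detected as increased luminescence from luciferase-tagged ELG1 in HEK293T cells, measured with ONE-Glo after a 16 hr treatment at 37 °C.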
Rab9 prom act: Rab9 promoter activation; AID 485297; Potency, µM (series often up to 9.22 µM), actives largely listed as activators; Huh7 Rab9 promoter-luciferase reporter, luminescence, 24 h; 2.8% of 320,000 active; also: nearly all actives have a fitted effect of over 60% in size
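Huh7 cells stably carrying a Rab9 promoter-luciferase reporter, 1500 cells per well in OP-MEM I with 10% FBS, treated with compound 24 hours at 37C. Luciferase activity read by luminescence after 10 minutes with Amplite reagent.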
ELG1 repair inh: inhibitors of ELG1-dependent DNA repair in HEK293T cells; HEK293T ELG1-luciferase reporter, luminescence, 16 h; DNA damage induced by 5-fluorouridine; Potency, µM (top dose mostly 46.1 µM), most hits filed as inhibitors; 2.3% of 330,000 active; AID 504467; also: nearly all actives have a fitted effect of over 55% in size
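Quantitative HTS, concentration-response format. 2,000 cells/well co-treated with 5-fluorouridine and compound, 16 hr in 5% CO2 at 37 °C; ONE-Glo luminescence read after 30 min.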
NPC1 promoter act: NPC1 promoter activation; Huh7 NPC1 promoter luciferase reporter, 24 h; AID 485313; Potency, µM (doses to about 9.22 µM), hits mostly activators; 2.4% of 320,000 active; also: nearly all actives have a fitted effect of over 60% in size
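NPC1 promoter–luciferase Huh7 cells; 24 h compound; luminescence.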
SMN2 splice enh: increases expression of the SMN2 splice variant; HEK293 SMN2-luciferase splicing reporter, luminescence, 30-36 h; Potency, µM (series often up to 46.1 µM), most hits filed as activators; 2.8% of 210,000 active; AID 1458; also: nearly all actives have a fitted effect of over 55% in size
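HEK293 cells carry an SMN2 minigene-luciferase reporter in which exon 7 inclusion puts luciferase in frame. Cells were seeded at 2000 cells/well, attached for 10-12 hours, then exposed to compounds for 30-36 hours at 37C before ONE-Glo luminescence.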
FLuc counter: counter-screen for miR-21 project: firefly luciferase inhibitors or activators. P08659. purified FLuc, Km substrates, luminescence inhibition. Potency, µM (series often up to 57.5 µM), most hits filed as inhibitors. 6.9% of 360,000 active. AID 588342; also: nearly all actives have a fitted effect of over 55% in size
Target sequence (P08659 whole entry, looked up): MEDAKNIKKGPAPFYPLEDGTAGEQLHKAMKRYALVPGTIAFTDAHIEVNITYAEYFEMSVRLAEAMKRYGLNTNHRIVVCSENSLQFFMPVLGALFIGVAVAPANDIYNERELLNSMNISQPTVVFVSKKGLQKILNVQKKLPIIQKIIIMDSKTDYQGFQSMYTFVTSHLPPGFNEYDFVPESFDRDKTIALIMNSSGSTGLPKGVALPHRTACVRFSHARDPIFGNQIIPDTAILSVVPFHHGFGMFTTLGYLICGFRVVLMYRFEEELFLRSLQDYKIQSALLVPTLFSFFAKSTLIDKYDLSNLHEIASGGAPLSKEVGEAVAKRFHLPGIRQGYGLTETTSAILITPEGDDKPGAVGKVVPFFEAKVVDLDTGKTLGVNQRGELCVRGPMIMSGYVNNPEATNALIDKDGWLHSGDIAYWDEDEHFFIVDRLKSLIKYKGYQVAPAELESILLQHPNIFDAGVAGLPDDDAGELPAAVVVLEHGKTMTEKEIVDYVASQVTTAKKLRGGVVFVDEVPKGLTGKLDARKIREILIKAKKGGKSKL
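Purified P. pyralis luciferase (10nM final) with 10uM D-luciferin and 10uM ATP (Km levels) in 50mM Tris acetate pH 7.5, 10mM Mg acetate, 0.01% Tween-20, 0.05% BSA; qHTS 6-point titration, ~60 µM downward; luminescence read.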
Numbers stand for hits; i = inactive; ? = inconclusive; nt = not tested or not shown; [ ] = another dose, or the depositor's remark. Sampled rows, rich in hits. Any-hit rate of the full collection: about 9.2%. Calls follow the shape of the dose curve; as a rule, active = well fitted curve in the direction sought with a large enough effect; inconclusive = small, poorly fitted or top-dose-only effect, or another doubt; inactive = no such curve, though single readings can be large; an effect the other way counts as inactive or inconclusive.

SMILES	ELG1 genotox	Rab9 prom act	ELG1 repair inh	NPC1 promoter act	SMN2 splice enh	FLuc counter
COC(=O)c1sc(NC(=S)NC(=O)c2ccccc2Cl)nc1C	?	?	?	?	i	6.75µM
CCC(C)NC(=O)COc1ccc(OCc2ccccc2)cc1 (stereo not drawn)	i	i	?	i	i	?
Cc1ccc(C(=O)Nc2ccccc2NC(=O)c2ccc(C)o2)o1	i	i	i	i	i	i
COc1ccc(Nc2cc(NCCCO)c([N+](=O)[O-])c3nonc23)cc1	i	i	i	i	nt	i
Cc1cc(NC(=O)c2ccccc2F)cc(C)c1OCC(=O)N1CCOCC1	i	i	?	i	nt	9.53µM
CCOC(=O)c1c(C)[nH]c(C(=O)COC(=O)CCC2CCCC2)c1C	i	i	i	i	nt	i
COc1ccc(S(=O)(=O)Nc2ccc3c(c2)sc(=O)n3C)cc1Cl	nt	nt	nt	nt	nt	i
CC(C)(C)c1ccc(C(=O)c2c[nH]c(C(=O)O)c2)cc1	i	?	?	?	13µM	2.1µM
Clc1ccc(-n2nnc(-c3cccnc3Cl)n2)cc1Cl	10µM	1.1µM	?	1µM	nt	1.3µM
O=C(Nc1ccc(OCC(=O)N2CCOCC2)cc1)c1cccc(Cl)c1	i	i	?	i	nt	7.57µM
CCOc1ccc2c(c1)C(c1ccccc1)=NNC(c1ccccc1)=N2	i	i	13µM	i	i	i
O=S(=O)(Nc1ccc(-c2ccc(N3CCCC3)nn2)cc1)c1ccc(Cl)cc1	nt	nt	nt	nt	nt	i
COc1ccccc1NC(=O)N(Cc1ccco1)Cc1cc2cc(C)cc(C)c2[nH]c1=O	i	i	18µM	i	i	i
COC(=O)c1c(-c2ccccc2)csc1NC1=NS(=O)(=O)c2ccccc21	?	2.5µM	?	i	0.56µM	0.6µM
CCn1c(C)nc2cc(C(=O)N/N=C/c3ccc(OC)c(O)c3)ccc21	i	i	i	i	i	?
N=C1C(c2nc(-c3ccc(F)cc3)cs2)=C(O)CN1Cc1ccc(Cl)cc1	i	i	?	i	i	i
Cc1cc(C(=O)COC(=O)c2cccn2C)c(C)n1Cc1ccco1	0.41µM	0.63µM	?	0.79µM	?	0.6µM
COCCCNC(=O)c1c(N)n(/N=C/c2ccccn2)c2nc3ccccc3nc12	i	i	4.6µM	i	i	i
O=C(NNC(=S)Nc1ccc(Cl)cc1)c1ccccc1OC(F)F	i	i	23µM	i	i	i
COc1ccc(-c2cccc(NC(=O)COc3ccc(Cl)cc3)c2)nn1	i	i	i	i	nt	21.3µM
Cc1ccccc1OCC(=O)NC(=S)Nc1cccc2cc(O)ccc12	i	i	i	i	nt	i
Cc1ccc(-c2n[nH]c3c2C(c2ccc(C(C)(C)C)cc2)NC3=O)cc1 (stereo not drawn)	nt	nt	nt	nt	i	i
COc1cc(C(=O)Nc2ccccc2N2CCOCC2)ccc1OCC(=O)N1CCOCC1	i	i	i	i	nt	i
Cc1cc(/C=C2\C(=N)N3N=C(CC(=O)N4CCOCC4)SC3=NC2=O)c(C)n1-c1ccccc1	i	i	i	i	nt	10.7µM
COc1ccc(Cn2c(CO)cnc2SCC(=O)NCc2ccco2)cc1	nt	nt	nt	nt	nt	i
SMILES	ELG1 genotox	Rab9 prom act	ELG1 repair inh	NPC1 promoter act	SMN2 splice enh	FLuc counter
Nc1nc2c(C(=O)N3CCOCC3)nnn2c2ccccc12	?	3.2µM	?	3.2µM	nt	12µM
CCOC(=O)c1cc(-c2ccccc2)n(CC(=O)NC2CCC(C)CC2)c1C (stereo not drawn)	nt	nt	nt	nt	nt	i
Cc1cccc(/C=N\NC(=O)c2ccc(Cl)cc2)c1O	?	?	?	i	nt	1.5µM
COc1cc(Cl)c(C)cc1NC(=O)c1ccc2c(c1)OCO2	i	?	?	?	nt	i
COc1cccc(NC(=O)Nc2ccc(Cc3ccncc3)cc2)c1	i	i	i	i	i	16.9µM
CCOc1cc(NC(=S)Nc2cccc(OC)c2)c(OCC)cc1NC(=O)C1CC1	i	i	?	i	i	15µM
CC(=O)c1ccc(-n2nnnc2SCC(=O)NC2CCCCC2)cc1	i	i	?	i	nt	i
CCN(CC)S(=O)(=O)c1ccc(-c2nnc3sc4cccc(C)c4n23)cc1	i	i	23.1µM	i	i	i
CN1CCN(c2nc(-c3cc4ccccc4o3)cs2)CC1	?	?	?	?	13µM	4.8µM
CCOC(=O)C1=C(C)N(C)C(=S)NC1c1ccc(Cl)cc1Cl (stereo not drawn)	i	i	i	i	i	i
Nc1ccn([C@@H]2O[C@H](COC(=O)C34CC5CC(CC(C5)C3)C4)[C@@H](O)[C@@H]2O)c(=O)n1	nt	nt	nt	nt	i[9.22 µM]	nt
